# Data published in paper PMC7862700, “An all-to-all approach to the identification of sequence-specific readers for epigenetic DNA modifications on cytosine”.
# Columns and labels:
# Test in all cases: DAPPL (digital affinity profiling via proximity ligation, sequencing); 10 mM Tris-HCl pH 7.5, 50 mM NaCl, 1 mM DTT, 4% glycerol, room temperature, 30 min; GST-TFs on glutathione beads, 16-mer random dsDNA library, 0.1% formaldehyde crosslink after washing; high values mean tight binding
# [1] = biological target: T1, FEV (Homo sapiens, UniProt Q99581 1-238); conditions: protein: recombinant; tags: N-terminal GST; dsDNA, one strand shown
# T1 sequence: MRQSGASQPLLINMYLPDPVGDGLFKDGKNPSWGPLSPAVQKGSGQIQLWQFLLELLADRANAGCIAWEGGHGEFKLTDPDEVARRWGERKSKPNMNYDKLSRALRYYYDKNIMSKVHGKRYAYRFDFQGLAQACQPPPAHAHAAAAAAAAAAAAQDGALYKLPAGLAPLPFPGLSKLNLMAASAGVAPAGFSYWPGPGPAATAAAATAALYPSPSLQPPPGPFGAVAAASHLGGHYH
# In short: (§1)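 Human transcription factors carrying a GST fusion were produced in yeast, bound to glutathione beads, tagged with DNA barcodes and pooled together with a tag-only sample. Each pool was held with 200 nmole of a random double-stranded 16-mer DNA library in Tris/NaCl/DTT/glycerol buffer for 30 min at room temperature, then washed, crosslinked in 0.1% formaldehyde, proximity-ligated with BsaI/T4 ligase (1 h, 37 °C), PCR-amplified and sequenced on an Illumina NextSeq500. Binding signal is the read frequency of each hexamer for a given factor divided by its frequency in the tag-only sample.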
# [2] = biological target: ETV5 (Homo sapiens, UniProt P41161 1-510); conditions: protein: recombinant; tags: N-terminal GST; dsDNA, one strand shown
# In short: as §1
# [3] = biological target: HSF1 (Homo sapiens, UniProt Q00613 1-529); conditions: protein: recombinant; tags: N-terminal GST; chain copies: 3; dsDNA, one strand shown
# In short: as §1
# [4] = biological target: T2, SPIC (Homo sapiens, UniProt Q8N5J4 1-248); conditions: protein: recombinant; tags: N-terminal GST; dsDNA, one strand shown
# T2 sequence: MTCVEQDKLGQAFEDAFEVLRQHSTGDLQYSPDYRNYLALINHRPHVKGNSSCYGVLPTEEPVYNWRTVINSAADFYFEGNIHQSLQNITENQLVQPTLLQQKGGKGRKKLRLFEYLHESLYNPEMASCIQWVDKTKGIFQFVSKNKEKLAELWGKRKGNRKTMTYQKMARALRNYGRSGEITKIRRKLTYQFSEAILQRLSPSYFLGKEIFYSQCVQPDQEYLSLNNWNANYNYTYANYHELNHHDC
# In short: as §1
# [5] = biological target: ELF4 (Homo sapiens, UniProt Q99607 1-663); conditions: protein: recombinant; tags: N-terminal GST; dsDNA, one strand shown
# In short: as §1
# [6] = biological target: T3, ELK4 (Homo sapiens, UniProt P28324-2 1-405); conditions: protein: recombinant; tags: N-terminal GST; dsDNA, one strand shown
# T3 sequence: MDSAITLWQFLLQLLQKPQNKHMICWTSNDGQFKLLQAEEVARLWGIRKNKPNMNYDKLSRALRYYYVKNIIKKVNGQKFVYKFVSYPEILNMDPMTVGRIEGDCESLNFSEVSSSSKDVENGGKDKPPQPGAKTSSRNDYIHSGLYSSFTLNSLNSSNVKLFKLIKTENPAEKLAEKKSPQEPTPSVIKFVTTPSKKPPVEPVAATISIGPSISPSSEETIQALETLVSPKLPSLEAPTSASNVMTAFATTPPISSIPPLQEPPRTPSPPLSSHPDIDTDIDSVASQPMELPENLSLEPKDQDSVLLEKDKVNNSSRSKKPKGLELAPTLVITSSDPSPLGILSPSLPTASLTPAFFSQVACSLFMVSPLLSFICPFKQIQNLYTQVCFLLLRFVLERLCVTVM
# In short: as §1
# [7] = biological target: T4, ETV2 (Homo sapiens, UniProt O00321 1-342); conditions: protein: recombinant; tags: N-terminal GST; dsDNA, one strand shown
# T4 sequence: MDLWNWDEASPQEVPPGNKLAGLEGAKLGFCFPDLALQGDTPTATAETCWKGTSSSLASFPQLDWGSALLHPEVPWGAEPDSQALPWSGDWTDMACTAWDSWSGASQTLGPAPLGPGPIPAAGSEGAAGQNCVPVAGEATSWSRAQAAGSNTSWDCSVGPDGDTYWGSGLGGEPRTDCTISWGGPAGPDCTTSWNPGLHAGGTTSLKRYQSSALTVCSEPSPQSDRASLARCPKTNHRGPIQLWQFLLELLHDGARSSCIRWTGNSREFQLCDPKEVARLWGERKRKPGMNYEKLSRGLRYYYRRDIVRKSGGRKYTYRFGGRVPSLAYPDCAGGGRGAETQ
# In short: as §1
# [8] = biological target: T5, ELF3 (Homo sapiens, UniProt P78545 1-371); conditions: protein: recombinant; tags: N-terminal GST; dsDNA, one strand shown
# T5 sequence: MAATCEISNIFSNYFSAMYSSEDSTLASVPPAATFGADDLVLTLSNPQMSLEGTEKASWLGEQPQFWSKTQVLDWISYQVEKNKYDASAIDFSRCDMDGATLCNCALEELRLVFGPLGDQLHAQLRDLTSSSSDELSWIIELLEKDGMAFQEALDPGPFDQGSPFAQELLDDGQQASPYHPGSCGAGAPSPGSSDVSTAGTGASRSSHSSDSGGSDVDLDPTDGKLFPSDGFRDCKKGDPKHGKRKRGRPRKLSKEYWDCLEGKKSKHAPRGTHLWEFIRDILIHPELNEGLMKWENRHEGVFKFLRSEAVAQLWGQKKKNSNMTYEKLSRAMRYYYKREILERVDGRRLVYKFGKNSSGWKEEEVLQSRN
# In short: as §1
# [9] = biological target: CRX (Homo sapiens, UniProt O43186 1-299); conditions: protein: recombinant; tags: N-terminal GST; dsDNA, one strand shown
# In short: as §1
# [10] = biological target: ETV1 (Homo sapiens, UniProt P50549 1-477); conditions: protein: recombinant; tags: N-terminal GST; dsDNA, one strand shown
# In short: as §1
# [11] = biological target: T6, ERF (Homo sapiens, UniProt P50548 1-548); conditions: protein: recombinant; tags: N-terminal GST; dsDNA, one strand shown
# T6 sequence: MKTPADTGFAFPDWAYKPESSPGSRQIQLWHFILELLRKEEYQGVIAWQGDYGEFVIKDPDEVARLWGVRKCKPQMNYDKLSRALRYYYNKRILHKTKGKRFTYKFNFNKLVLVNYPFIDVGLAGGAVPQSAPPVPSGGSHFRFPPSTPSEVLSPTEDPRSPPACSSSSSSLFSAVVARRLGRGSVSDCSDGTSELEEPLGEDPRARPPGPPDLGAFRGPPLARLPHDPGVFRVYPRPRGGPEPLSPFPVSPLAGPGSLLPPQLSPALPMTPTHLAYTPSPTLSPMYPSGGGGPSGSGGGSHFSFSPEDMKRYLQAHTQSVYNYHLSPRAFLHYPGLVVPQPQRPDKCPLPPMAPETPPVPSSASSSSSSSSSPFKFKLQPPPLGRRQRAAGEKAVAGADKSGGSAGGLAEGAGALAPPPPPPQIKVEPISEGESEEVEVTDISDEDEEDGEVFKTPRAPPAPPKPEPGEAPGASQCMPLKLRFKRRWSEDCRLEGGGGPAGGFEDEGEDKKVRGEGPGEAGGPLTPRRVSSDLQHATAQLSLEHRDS
# In short: as §1
# [12] = biological target: T7, ETV3L (Homo sapiens, UniProt Q6ZN32 1-361); conditions: protein: recombinant; tags: N-terminal GST; dsDNA, one strand shown
# T7 sequence: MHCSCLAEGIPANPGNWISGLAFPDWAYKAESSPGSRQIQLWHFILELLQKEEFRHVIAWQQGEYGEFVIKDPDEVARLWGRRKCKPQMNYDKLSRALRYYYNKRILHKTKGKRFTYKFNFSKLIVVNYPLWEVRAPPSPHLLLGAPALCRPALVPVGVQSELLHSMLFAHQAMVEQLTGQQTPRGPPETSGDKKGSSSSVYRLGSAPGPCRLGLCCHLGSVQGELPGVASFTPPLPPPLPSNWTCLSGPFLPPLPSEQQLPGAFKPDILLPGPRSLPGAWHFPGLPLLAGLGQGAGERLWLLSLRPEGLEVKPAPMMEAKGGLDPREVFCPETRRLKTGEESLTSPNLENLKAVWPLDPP
# In short: as §1
# [13] = biological target: T8, ETS2 (Homo sapiens, UniProt P15036 1-469); conditions: protein: recombinant; tags: N-terminal GST; dsDNA, one strand shown
# T8 sequence: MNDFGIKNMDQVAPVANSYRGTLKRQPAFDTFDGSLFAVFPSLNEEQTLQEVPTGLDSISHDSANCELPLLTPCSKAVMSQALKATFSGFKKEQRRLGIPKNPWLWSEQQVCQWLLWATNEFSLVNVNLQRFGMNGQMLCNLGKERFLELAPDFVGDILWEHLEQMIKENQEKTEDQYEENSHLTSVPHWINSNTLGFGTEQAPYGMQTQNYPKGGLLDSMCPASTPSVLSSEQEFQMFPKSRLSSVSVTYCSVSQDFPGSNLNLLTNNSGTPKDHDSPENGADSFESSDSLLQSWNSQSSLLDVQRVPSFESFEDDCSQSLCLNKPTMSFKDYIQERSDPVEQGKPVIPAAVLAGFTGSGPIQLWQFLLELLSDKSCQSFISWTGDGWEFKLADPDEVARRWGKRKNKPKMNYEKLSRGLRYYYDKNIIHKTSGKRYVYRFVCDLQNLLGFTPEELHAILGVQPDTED
# In short: as §1
# [14] = biological target: T9, SPDEF (Homo sapiens, UniProt O95238 1-335); conditions: protein: recombinant; tags: N-terminal GST; dsDNA, one strand shown
# T9 sequence: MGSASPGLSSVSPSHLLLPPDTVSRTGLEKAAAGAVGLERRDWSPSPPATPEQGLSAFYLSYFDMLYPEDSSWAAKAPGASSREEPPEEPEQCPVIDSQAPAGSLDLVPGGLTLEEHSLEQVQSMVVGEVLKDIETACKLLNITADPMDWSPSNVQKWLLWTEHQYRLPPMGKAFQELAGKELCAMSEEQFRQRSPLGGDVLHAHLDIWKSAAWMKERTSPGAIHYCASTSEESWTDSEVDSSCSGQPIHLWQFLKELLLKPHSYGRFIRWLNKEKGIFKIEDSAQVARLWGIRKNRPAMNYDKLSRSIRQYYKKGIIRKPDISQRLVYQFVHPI
# In short: as §1
# [15] = biological target: T10, ETV7 (Homo sapiens, UniProt Q9Y603 1-341); conditions: protein: recombinant; tags: N-terminal GST; dsDNA, one strand shown
# T10 sequence: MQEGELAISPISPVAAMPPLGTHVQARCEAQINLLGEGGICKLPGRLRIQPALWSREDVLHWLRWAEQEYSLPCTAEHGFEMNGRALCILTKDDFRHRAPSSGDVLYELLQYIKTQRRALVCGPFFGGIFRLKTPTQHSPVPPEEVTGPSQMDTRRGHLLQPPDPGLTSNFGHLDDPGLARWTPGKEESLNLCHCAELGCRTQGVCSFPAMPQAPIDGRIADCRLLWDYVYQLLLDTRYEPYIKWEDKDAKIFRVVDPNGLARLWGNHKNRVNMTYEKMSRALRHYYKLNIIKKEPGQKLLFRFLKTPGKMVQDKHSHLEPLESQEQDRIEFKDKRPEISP
# In short: as §1
# [16] = biological target: T11, ELF5 (Homo sapiens, UniProt Q9UKW6-2 1-255); conditions: protein: recombinant; tags: N-terminal GST; dsDNA, one strand shown
# T11 sequence: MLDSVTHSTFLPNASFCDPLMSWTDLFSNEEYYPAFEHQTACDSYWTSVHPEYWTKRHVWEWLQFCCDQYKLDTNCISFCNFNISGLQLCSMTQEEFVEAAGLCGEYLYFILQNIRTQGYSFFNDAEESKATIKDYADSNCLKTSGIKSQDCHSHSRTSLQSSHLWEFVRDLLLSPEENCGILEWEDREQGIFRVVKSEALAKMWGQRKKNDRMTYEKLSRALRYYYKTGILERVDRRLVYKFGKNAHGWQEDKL
# In short: as §1
# [17] = biological target: T12, ETV3 (Homo sapiens, UniProt P41162-2 1-143); conditions: protein: recombinant; tags: N-terminal GST; dsDNA, one strand shown
# T12 sequence: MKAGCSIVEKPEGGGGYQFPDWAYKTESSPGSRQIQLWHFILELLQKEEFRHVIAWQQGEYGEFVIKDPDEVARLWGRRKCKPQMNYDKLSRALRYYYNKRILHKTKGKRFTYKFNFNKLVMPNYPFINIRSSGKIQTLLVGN
# In short: as §1
# [18] = biological target: ETV6 (Homo sapiens, UniProt P41212 1-452); conditions: protein: recombinant; tags: N-terminal GST; dsDNA, one strand shown
# In short: as §1
# ELF4, sequence (Q99607 whole entry): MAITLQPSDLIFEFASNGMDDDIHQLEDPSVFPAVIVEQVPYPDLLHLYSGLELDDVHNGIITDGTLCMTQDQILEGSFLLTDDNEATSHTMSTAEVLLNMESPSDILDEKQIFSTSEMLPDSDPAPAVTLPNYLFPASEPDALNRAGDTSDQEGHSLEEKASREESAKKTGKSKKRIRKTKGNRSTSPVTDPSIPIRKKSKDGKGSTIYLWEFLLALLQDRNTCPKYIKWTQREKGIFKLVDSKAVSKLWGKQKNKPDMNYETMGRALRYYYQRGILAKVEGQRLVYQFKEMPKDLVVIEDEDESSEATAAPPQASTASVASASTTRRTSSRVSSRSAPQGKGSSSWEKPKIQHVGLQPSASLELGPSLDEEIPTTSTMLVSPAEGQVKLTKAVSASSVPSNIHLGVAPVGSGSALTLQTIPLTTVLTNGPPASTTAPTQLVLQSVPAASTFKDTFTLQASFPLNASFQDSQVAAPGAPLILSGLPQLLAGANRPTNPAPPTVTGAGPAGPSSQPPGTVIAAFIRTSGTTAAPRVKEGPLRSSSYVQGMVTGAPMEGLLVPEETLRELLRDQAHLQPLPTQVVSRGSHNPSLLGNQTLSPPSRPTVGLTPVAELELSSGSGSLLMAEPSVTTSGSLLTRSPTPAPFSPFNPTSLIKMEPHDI
# HSF1, sequence (Q00613 whole entry): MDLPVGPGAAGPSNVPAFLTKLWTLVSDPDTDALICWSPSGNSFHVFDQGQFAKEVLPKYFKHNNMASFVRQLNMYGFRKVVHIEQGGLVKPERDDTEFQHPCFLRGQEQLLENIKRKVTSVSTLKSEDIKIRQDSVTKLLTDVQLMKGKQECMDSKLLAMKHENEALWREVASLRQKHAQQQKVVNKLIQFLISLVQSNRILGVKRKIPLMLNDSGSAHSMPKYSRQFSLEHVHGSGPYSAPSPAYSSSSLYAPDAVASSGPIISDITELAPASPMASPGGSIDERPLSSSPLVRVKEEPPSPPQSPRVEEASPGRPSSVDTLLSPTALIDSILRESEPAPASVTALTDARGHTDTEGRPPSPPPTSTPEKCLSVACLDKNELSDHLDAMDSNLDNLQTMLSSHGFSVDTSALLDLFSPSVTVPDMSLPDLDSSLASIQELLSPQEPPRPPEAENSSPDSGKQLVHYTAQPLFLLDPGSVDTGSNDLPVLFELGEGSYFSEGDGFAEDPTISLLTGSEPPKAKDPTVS
# ETV1, sequence (P50549 whole entry): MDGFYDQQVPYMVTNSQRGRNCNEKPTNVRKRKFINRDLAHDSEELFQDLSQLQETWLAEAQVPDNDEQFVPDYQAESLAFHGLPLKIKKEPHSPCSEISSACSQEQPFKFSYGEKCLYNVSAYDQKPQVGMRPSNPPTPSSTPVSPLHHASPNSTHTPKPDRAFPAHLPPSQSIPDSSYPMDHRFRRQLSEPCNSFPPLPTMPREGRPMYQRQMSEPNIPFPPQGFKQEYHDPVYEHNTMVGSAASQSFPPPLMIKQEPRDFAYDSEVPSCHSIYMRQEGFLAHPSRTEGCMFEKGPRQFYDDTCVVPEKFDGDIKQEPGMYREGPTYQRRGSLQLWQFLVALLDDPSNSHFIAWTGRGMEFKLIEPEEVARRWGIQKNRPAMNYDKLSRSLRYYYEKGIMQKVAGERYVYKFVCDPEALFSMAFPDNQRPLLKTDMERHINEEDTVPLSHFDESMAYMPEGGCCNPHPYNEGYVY
# ETV5, sequence (P41161 whole entry): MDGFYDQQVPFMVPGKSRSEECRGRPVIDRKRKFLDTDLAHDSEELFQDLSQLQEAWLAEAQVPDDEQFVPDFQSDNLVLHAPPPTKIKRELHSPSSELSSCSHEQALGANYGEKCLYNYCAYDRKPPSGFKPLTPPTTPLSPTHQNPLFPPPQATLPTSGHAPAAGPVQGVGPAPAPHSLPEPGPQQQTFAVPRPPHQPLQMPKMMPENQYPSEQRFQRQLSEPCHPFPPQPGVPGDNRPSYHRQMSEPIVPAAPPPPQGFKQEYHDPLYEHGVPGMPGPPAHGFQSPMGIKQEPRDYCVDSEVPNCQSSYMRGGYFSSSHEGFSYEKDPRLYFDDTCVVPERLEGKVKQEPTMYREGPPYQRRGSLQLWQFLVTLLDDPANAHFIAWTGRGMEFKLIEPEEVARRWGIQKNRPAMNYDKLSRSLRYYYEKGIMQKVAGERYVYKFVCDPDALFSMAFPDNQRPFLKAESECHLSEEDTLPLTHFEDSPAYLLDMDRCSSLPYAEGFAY
# ETV6, sequence (P41212 whole entry): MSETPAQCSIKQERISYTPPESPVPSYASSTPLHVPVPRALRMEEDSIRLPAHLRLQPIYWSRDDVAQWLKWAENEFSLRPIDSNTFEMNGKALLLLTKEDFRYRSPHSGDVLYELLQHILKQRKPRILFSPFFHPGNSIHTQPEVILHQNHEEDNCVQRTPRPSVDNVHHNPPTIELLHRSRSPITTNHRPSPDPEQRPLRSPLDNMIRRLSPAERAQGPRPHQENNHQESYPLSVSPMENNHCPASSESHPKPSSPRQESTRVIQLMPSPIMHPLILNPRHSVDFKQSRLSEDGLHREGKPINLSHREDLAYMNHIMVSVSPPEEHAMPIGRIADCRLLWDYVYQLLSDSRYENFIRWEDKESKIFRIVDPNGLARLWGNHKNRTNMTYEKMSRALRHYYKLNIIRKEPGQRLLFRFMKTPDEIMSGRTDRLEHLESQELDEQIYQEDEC
# CRX, sequence (O43186 whole entry): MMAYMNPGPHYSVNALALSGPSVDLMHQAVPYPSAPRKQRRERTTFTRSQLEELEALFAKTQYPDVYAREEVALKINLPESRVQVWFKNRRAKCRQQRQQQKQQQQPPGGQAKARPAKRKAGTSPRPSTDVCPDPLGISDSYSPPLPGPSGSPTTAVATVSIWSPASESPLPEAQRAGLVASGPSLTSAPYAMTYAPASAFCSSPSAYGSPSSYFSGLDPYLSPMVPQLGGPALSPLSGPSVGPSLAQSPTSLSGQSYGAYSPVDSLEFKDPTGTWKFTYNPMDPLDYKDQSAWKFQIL
sequence,measurement,setting,value
CAATAC,binding signal,[1],"1.27 fold enrichment (6-mer frequency, TF over GST control)"
same,binding signal,[2],"1.26 fold enrichment (6-mer frequency, TF over GST control)"
same,binding signal,[3],"1.07 fold enrichment (6-mer frequency, TF over GST control)"
same,binding signal,[4],"1.16 fold enrichment (6-mer frequency, TF over GST control)"
same,binding signal,[5],"1.23 fold enrichment (6-mer frequency, TF over GST control)"
same,binding signal,[6],"1.39 fold enrichment (6-mer frequency, TF over GST control)"
same,binding signal,[7],"1.22 fold enrichment (6-mer frequency, TF over GST control)"
same,binding signal,[8],"1.29 fold enrichment (6-mer frequency, TF over GST control)"
same,binding signal,[9],"1.04 fold enrichment (6-mer frequency, TF over GST control)"
same,binding signal,[10],"1.3 fold enrichment (6-mer frequency, TF over GST control)"
same,binding signal,[11],"1.38 fold enrichment (6-mer frequency, TF over GST control)"
same,binding signal,[12],"1.3 fold enrichment (6-mer frequency, TF over GST control)"
same,binding signal,[13],"1.22 fold enrichment (6-mer frequency, TF over GST control)"
same,binding signal,[14],"1.23 fold enrichment (6-mer frequency, TF over GST control)"
same,binding signal,[15],"1.35 fold enrichment (6-mer frequency, TF over GST control)"
same,binding signal,[16],"1.18 fold enrichment (6-mer frequency, TF over GST control)"
same,binding signal,[17],"1.29 fold enrichment (6-mer frequency, TF over GST control)"
same,binding signal,[18],"1.22 fold enrichment (6-mer frequency, TF over GST control)"
